Among the data in ChEMBL document CHEMBL1201862, “PubChem BioAssay data set” (2004) are Potency values, retold here.

The campaign covered roughly 400,000 compounds. About 2,100 (0.53%) were called active. Inconclusive results (about 14%) are left out. The rule behind the calls is not given here. The full list was thinned out, with actives kept by preference.

Ataxin-2 (Homo sapiens), sequence (Q99700 whole entry): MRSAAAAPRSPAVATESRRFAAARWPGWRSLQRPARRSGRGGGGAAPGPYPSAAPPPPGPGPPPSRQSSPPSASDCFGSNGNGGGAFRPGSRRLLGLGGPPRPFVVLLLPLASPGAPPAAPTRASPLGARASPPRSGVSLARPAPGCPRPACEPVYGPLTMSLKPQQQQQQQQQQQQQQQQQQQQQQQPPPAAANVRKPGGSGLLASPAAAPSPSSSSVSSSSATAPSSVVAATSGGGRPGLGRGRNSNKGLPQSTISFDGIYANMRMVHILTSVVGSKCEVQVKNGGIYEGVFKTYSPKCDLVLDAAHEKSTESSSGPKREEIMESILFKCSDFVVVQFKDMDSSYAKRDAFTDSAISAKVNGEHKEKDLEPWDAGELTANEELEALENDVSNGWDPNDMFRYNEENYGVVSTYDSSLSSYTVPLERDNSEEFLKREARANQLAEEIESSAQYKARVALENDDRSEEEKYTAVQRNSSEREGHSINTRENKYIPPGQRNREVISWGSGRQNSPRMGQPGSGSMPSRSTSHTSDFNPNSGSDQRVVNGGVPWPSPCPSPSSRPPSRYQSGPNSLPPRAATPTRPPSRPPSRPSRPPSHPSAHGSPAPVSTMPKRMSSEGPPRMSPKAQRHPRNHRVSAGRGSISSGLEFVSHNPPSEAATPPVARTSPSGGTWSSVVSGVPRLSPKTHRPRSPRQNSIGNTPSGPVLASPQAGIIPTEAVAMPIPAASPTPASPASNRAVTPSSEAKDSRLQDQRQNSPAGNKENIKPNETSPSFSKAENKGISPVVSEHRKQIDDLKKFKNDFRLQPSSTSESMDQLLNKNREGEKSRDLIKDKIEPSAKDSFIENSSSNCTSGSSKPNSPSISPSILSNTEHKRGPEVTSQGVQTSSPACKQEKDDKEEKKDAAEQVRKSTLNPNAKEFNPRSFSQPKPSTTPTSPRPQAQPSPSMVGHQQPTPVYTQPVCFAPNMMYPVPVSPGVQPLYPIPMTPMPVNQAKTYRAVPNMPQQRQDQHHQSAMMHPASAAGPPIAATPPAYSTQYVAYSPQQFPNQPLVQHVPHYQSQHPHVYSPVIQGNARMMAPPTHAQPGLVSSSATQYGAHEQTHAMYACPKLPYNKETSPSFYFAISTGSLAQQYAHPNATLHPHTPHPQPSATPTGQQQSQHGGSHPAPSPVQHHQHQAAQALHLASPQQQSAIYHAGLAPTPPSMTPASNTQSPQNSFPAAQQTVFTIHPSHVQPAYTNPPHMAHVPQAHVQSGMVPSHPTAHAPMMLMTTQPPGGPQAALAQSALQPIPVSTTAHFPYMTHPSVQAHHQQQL

This assay has as its target Ataxin-2 (Homo sapiens) (UniProt Q99700). Briefly: qHTS for Inhibitors of ATXN expression. The assay is classed as functional. (In general: qHTS replaces the single test concentration by a dilution series.)
`Cc1nn(-c2ccccc2)c(C)c1C(=O)OCC(=O)Nc1ccccc1Cl`: the Potency entry was “inactive”.

As to `CC(C)C[C@H]1CN([C@@H](CC(C)C)CN2CCC[C@H]2CN2C(=O)C(=O)NC[C@@H]2Cc2ccc(O)cc2)C(=O)C(=O)N1CC1CCCCCC1`, the Potency was 35.5 µM (active).

In the case of `Cc1ccc(-c2ocnc2C(=O)Nc2nc(C)cs2)cc1`, the Potency result is “inactive”.

As to `Cc1ccc(-c2cn3nc(C)c(C)nc3n2)cc1`, the Potency entry is “inactive”.

On to `CCCNC(=O)c1ccc2c(O)c(O)c(-c3ccc(C)cc3)nc2c1`, for which the Potency result was “inactive”.

Turning to `O=C(N/N=C/c1sc(N2CCOCC2)nc1-c1ccccc1)c1ccccc1Cl`, the Potency entry is “inactive”.

`CS(=O)(=O)c1cnc2c(-c3ccsc3)cnn2c1N`: the Potency entry is “inactive”.

`COc1ccc(C2C=C(c3ccc(Br)cc3)Nc3nc(N4C(=O)CCC4=O)nn32)cc1` (stereo unspecified): the Potency result is “inactive”.

With `Cc1ccccc1NC(=O)c1ccc2snnc2c1`, the Potency entry is “inactive”.

`CCOc1ccc(CNC(=O)Nc2ccccc2)cc1`: the Potency entry was “inactive”.

As to `CCCCCn1nc(-c2ccccc2)c2nc3ccccc3nc21`, the Potency result is “inactive”.

As for `CCOC(=O)c1c(NC(C)=O)sc2c1CCC(/C=N/CCCN(CC)CC)=C2Sc1ccccc1`, the Potency is 39.8 µM (active).

`CC1=CN2C(=N)/C(=C/c3ccc([N+](=O)[O-])o3)C(=O)N=C2S1`: the Potency is 28.2 µM (active).

For `CCc1nc2ccc(C(=O)NCc3ccccc3OC)cn2c1N(C)Cc1ccc(OC)cc1`, the Potency was 17.8 µM (active).

For the compound `COc1cc(/C=C/c2nc3ccccc3s2)cc(OC)c1O`, the Potency result was “inactive”.

Take `COc1cc(/C=C2\SC(c3ccccc3)=NC2=O)cc(Cl)c1O`: the Potency entry was “inactive”.

On to `CCN1/C(=C/c2ccc3cc(C)ccc3[n+]2C)Sc2ccc3sccc3c21`, for which the Potency is 17.8 µM (active).

In the case of `Cc1occc1C(=O)N1CCC2(CCCN(Cc3ccc(F)c(F)c3)C2)C1` (stereo unspecified), the Potency result was “inactive”.

`COc1ccc(-c2nc3ccc(C)cn3c2Cc2cccc(Cl)c2)cc1OC`: the Potency is 35.5 µM (active).

For the compound `O=C(Nc1ccc(S(=O)(=O)N2CCCC2)cc1)c1ccc([N+](=O)[O-])o1`, the Potency is 37.7 µM (active).

Consider `c1ccc2c(Nc3ccc(N4CCOCC4)cc3)nc(N3CCOCC3)nc2c1`, for which the Potency result is “inactive”.

On to `NC(=O)c1nsc(C(=O)N(c2cccc(O)c2)C(C(=O)NC2CCCC2)c2ccc(Cl)cc2)c1N` (stereo unspecified), for which the Potency entry is “inactive”.

On to `Cc1ccc(C(=O)OCC(=O)NCCc2ccccc2)cc1C`, for which the Potency entry is “inactive”.

`CCCn1c(O)nnc1SCC(=O)N1N=C2/C(=C/c3ccc(OC)cc3)CCCC2C1c1ccc(OC)cc1` (stereo unspecified): the Potency was 25.1 µM (active).

For `COc1cc2nc(N3CCN(c4cc(C)ccc4C)CC3)nc(N)c2cc1OC`, the Potency is 39.8 µM (active).

Take `COc1ccc(C2C3=C(CC(C)(C)CC3=O)N(C)C3=C2C(=O)CC(C)(C)C3)cc1`: the Potency result is “inactive”.

Take `c1ccc(CN2CCC(Nc3nc(-c4cccs4)nc4ccccc34)CC2)cc1`: the Potency was 31.6 µM (active).

Turning to `N#Cc1c(N)n(CCOC(=O)c2cccc([N+](=O)[O-])c2)c2nc3ccccc3nc12`, the Potency entry was “inactive”.

With `CC(=O)Nc1ccc(NC(=O)CCC(=O)Oc2ccc(C)cc2)cc1`, the Potency entry was “inactive”.

In the case of `COc1cc(CNC(C)(C)CO)cc(Br)c1OCc1ccccc1`, the Potency entry is “inactive”.

On to `O=C(N/N=C/c1sc2ccccc2c1O)c1cccc2ccccc12`, for which the Potency entry was “inactive”.

For `C#CCOc1ccc(C2C3=C(CC(C)(C)CC3=O)N(CC(=O)O)C3=C2C(=O)CC(C)(C)C3)cc1`, the Potency entry is “inactive”.

Take `Cc1ccc(C(=O)NCc2ccc3c(c2)OCO3)cc1N1CCCC1=O`: the Potency result was “inactive”.

`O=C(Cc1cc(=O)oc2cc(O)ccc12)NCC1CCC(C(=O)O)CC1` (stereo unspecified): the Potency result was “inactive”.

In the case of `CC(C)N(CCNCc1nnc(-c2ccccc2)o1)C(C)C`, the Potency entry is “inactive”.

As for `COc1ccc(NC(=S)N(CCCN2CCCC2)Cc2cccn2Cc2ccc(Cl)cc2)cc1Cl`, the Potency is 39.8 µM (active).

Turning to `CCCC(=O)Nc1nn(CCC)c2nc3ccccc3cc12`, the Potency entry was “inactive”.

Take `CCN(CC)CCn1c(C)nc2c(sc3nc4c(cc32)COC(C)(C)C4)c1=O`: the Potency result is “inactive”.

On to `N#CC(C#N)=Cc1cnc(O)c(C#N)c1Nc1ccccc1`, for which the Potency entry is “inactive”.

With `Cc1cccc(OC(=O)c2ccc3c(=O)n4c(nc3c2)CCC4)c1`, the Potency entry is “inactive”.

As to `O=C1CC(c2ccccc2Cl)=NN(c2ncnc3ccccc23)C1=O`, the Potency result was “inactive”.

Consider `COc1ccc(C(CCN(Cc2ccc(OC)c(OC)c2)C(=O)CCl)c2ccccc2)cc1` (stereo unspecified), for which the Potency was 31.6 µM (active).

For `CCCOc1ccc(C(=O)NNC(=S)NC(=O)CC)cc1`, the Potency was 31.6 µM (active).

With `COCCCn1c(=N)c(C(=O)NCC2CCCO2)cc2c(=O)n3cc(C)ccc3nc21` (stereo unspecified), the Potency result is “inactive”.

Take `COc1cc(C(CCN2CCCC2)c2c(OC)cc(OC)c3c(-c4ccccc4)cc(=O)oc23)cc(OC)c1OC` (stereo unspecified): the Potency was 22.4 µM (active).

Consider `CCc1cc(=O)oc2cc(OC(=O)CN3C(=O)NC4(CCCC4)C3=O)ccc12`, for which the Potency result was “inactive”.

Take `CCCCCc1cc(=O)oc2c(C(CCN3CCCC(C)C3)c3ccc(OC)cc3)c(OC)cc(OC)c12` (stereo unspecified): the Potency is 31.6 µM (active).

As for `COc1ccccc1NC(=O)CN1CCN(CC(=O)Nc2ccc(Cl)c(C(F)(F)F)c2)CC1`, the Potency was 44.7 µM (active).

`COc1cc(CNCCCN2CCOCC2)cc(Br)c1OCc1ccc(Cl)cc1`: the Potency is 33.6 µM (active).

`CC(C)CC1C(=O)N(Cc2cn(Cc3ccco3)nn2)CCS(=O)(=O)N1Cc1ccc(-c2cccc(CO)c2)cc1` (stereo unspecified): the Potency was 35.5 µM (active).

As to `COc1ccc(/C=N/NC(=O)CCn2nnc3ccccc32)cc1`, the Potency entry was “inactive”.

For `CN(C)c1ccc(/C=N/N=C2/SC(CC(=O)O)C(=O)N2c2ccc(O)cc2)cc1` (stereo unspecified), the Potency result is “inactive”.

As to `O=c1ccc2cc3c4c(c2o1)CCCN4CCC3`, the Potency entry is “inactive”.

Turning to `CCCc1nc2c(C)cc(Br)cn2c1Cc1ccc(C)cc1`, the Potency is 20 µM (active).

`CNC(=O)/C(C#N)=C/c1c(N2CCN(c3ccccc3)CC2)nc2c(C)cccn2c1=O`: the Potency entry was “inactive”.

Regarding `CC(=O)Nc1sc(/C(C#N)=C\c2cccc(Cl)c2)nc1-c1ccc(C)cc1`, the Potency entry is “inactive”.

Take `O=C(N/N=C/c1ccc(O)cc1)Nc1cccc2nsnc12`: the Potency result was “inactive”.

With `Cc1cccc(C2=NN(c3ccc(Br)cc3)[C@@H](C(=O)N3CCOC3=O)[C@@H]2c2ccc(Cl)cc2)c1`, the Potency entry is “inactive”.

With `O=C1C=CC(=O)C(CNc2ccc(C(=O)OCc3ccccc3)cc2)=C1`, the Potency is 23.8 µM (active).

`CCOC(=O)C1(CC2CCCCO2)CCN(S(=O)(=O)c2ccccc2)CC1` (stereo unspecified): the Potency result was “inactive”.

Take `N=c1c(C(=O)NCCc2ccccc2)cc2c(=O)n3ccccc3nc2n1CC1CCCO1` (stereo unspecified): the Potency result is “inactive”.

As for `C=CCO/C(O)=C1\C(C)=NC(SCC(=O)Nc2nccs2)=C(C#N)C1c1ccc(Cl)cc1` (stereo unspecified), the Potency entry is “inactive”.

Turning to `O=S(=O)(N/N=C1\CCCc2ccccc21)c1ccccc1`, the Potency result is “inactive”.

Regarding `Cc1cc(C(=O)COC(=O)[C@H](C)NC(=O)c2ccco2)c(C)n1Cc1ccco1`, the Potency entry is “inactive”.

In the case of `C=CCn1c(N)c(C(=O)NCC2CCCO2)c2nc3ccccc3nc21` (stereo unspecified), the Potency entry was “inactive”.

On to `Cc1nc2ccccc2c2oc(C(=O)NCC3COc4ccccc4O3)cc12` (stereo unspecified), for which the Potency is 35.5 µM (active).

On to `O=C(CCl)Nc1cccc(-c2cnc3ccccc3n2)c1`, for which the Potency was 3.98 µM (active).

As for `Cc1nc(N/C(N)=N/C(=O)NC2CCCCC2)nc2ccccc12`, the Potency is 20 µM (active).

Take `CCCCc1ccc(/C(C)=N/Nc2cc(N3CCOCC3)nc(C)n2)cc1`: the Potency entry is “inactive”.

Take `OC(c1cccc(Cl)c1)c1nc(-c2ccc(C(F)(F)F)cc2)c[nH]1` (stereo unspecified): the Potency was 39.8 µM (active).

On to `Cc1ccnc(N2C(=O)c3cccc4c([N+](=O)[O-])ccc(c34)C2=O)c1`, for which the Potency result was “inactive”.

For `CCCc1cc(NCCOCCO)n2c(nc3ccccc32)c1C#N`, the Potency entry is “inactive”.

Regarding `Cc1cc(Br)ccc1SCC(=O)OC/C(O)=C(\C#N)c1nc2ccccc2[nH]1`, the Potency was 11.2 µM (active).

`Cc1ccc2nc3c(cc(C(=O)NCC4CCCO4)c(=N)n3CCCOC(C)C)c(=O)n2c1` (stereo unspecified): the Potency result was “inactive”.

For `COCCNC(=O)c1c(N)n(-c2ccccc2)c2nc3ccccc3nc12`, the Potency entry was “inactive”.

For `CCCn1c(=N)c(C(=O)NCc2cccnc2)cc2c(=O)n3ccccc3nc21`, the Potency result was “inactive”.

Take `N=c1n(CC(=O)c2ccc(Br)cc2)c2ccccc2n1Cc1ccccc1`: the Potency was 31.6 µM (active).

In the case of `CN(C)c1nc(NC(C)(C)C)nc(SCC(=O)Nc2ccccc2)n1`, the Potency result was “inactive”.

With `CN(C)c1ccc(/C=C2\CCCc3c2nc2ccccc2c3C(=O)O)cc1`, the Potency entry was “inactive”.

Take `Cc1cccc(C)c1OCC(O)CN1CCC(CN2C(=O)c3cccc4cccc(c34)C2=O)CC1` (stereo unspecified): the Potency is 25.1 µM (active).

For the compound `Cc1cccn2c(=O)c3cc(C#N)c(=O)n(CCCN4CCOCC4)c3nc12`, the Potency entry is “inactive”.

`CC1CCc2c(sc3ncn(CC(=O)N4CCCCC4)c(=O)c23)C1` (stereo unspecified): the Potency result is “inactive”.

`CNC(=O)COC(=O)/C=C/c1nc2ccccc2s1`: the Potency result is “inactive”.

Take `CCN(CC)C(=O)c1sc2nc(-c3cccs3)cc(-c3ccc(Cl)cc3)c2c1N`: the Potency entry is “inactive”.

`CC(C)n1nc(C(=O)NNC(=O)c2ccc(OC(F)F)cc2)c2ccccc2c1=O`: the Potency entry is “inactive”.

Consider `O=c1c2ccccc2nc(-c2ccccc2)n1O`, for which the Potency result is “inactive”.

For the compound `CCOC(=O)c1sc(-c2ccc(Cl)cc2Cl)nc1O`, the Potency entry is “inactive”.

Regarding `COc1ccc(OC)c([N+]2=C3SCCCN3C(O)(c3ccccc3)C2)c1` (stereo unspecified), the Potency result was “inactive”.

Regarding `CN(CCCC(=O)N1CCN(c2ncccn2)CC1)S(=O)(=O)c1ccc(F)cc1`, the Potency result was “inactive”.

With `Clc1ccc(N2N=C(c3cccs3)CC2c2ccco2)cc1` (stereo unspecified), the Potency entry is “inactive”.

For the compound `COc1ccc(C(=O)Nc2ccc(S(=O)(=O)Nc3onc(C)c3C)cc2)c(OC)c1`, the Potency entry was “inactive”.

With `COCCn1c(SC2CCCCC2=O)nnc1-c1ccncc1` (stereo unspecified), the Potency entry was “inactive”.

As to `Cc1nc2c(sc(=S)n2Cc2ccco2)c(=O)n1CC(=O)Nc1ccc(F)cc1`, the Potency was 39.8 µM (active).

For the compound `CCC(C)NC(=O)CN1C(=O)c2cccc3cccc1c23` (stereo unspecified), the Potency result is “inactive”.

Regarding `CN1CCN(c2ccc(S(=O)(=O)N3CCCCC3)cc2NC(=O)c2cccc([N+](=O)[O-])c2)CC1`, the Potency result was “inactive”.

Turning to `COn1c(=O)c(-c2ccc(F)cc2)[n+]([O-])c2ccccc21`, the Potency entry was “inactive”.

As for `COc1cccc(C(=O)NC2CCN(CC(=O)NCc3ccccc3F)CC2)c1`, the Potency entry was “inactive”.

Turning to `CCCCNc1c(-c2ccc(OC)c(Sc3ccc(OC)cc3)c2)nc2cnccn12`, the Potency result is “inactive”.

`CC(C)OCCCn1/c(=N/C(=O)c2cccs2)c(C#N)cc2c(=O)n3ccccc3nc21`: the Potency entry is “inactive”.

Regarding `Cc1sc2ncn(CC(=O)NCCCC(=O)N3CCN(Cc4ccc5c(c4)OCO5)CC3)c(=O)c2c1C`, the Potency result is “inactive”.

With `Cc1ccc2c(CN(C)Cc3cccc(Cl)c3)cc(=O)oc2c1C`, the Potency result is “inactive”.
